# Data as given in PubChem BioAssay (EPA / NIEHS).
# “And” between values parts separate entries of the source, which are not always exact repeats. Equal values may be shown once. Some structures have more than one record in an assay (separate samples or runs), and their calls can disagree. The source made the active and inactive calls. Rule for the calls: active = hit-call score of the fitted dose curve at least 0.9, where 1 is the maximum; inactive = score below 0.9.
# Read-out: Interferon-gamma inducible Protein 10 (IP10), CXCL10 (gene 3627)
# Assay: BSK_BE3C_IP10: BioMAP Diversity Plus: BE3C Assay for Interferon-gamma inducible Protein 10 (IP10) Biomarker Activity (AID 2283034)
# Settings: primary human bronchial epithelial cells; actives raise or lower the signal
# Experimental: BSK_BE3C is a cell-based, multiplexed-readout assay that uses bronchial epithelial cell, a human lung primary cell, with measurements taken at 24 hours after chemical dosing in a 96-well plate.BSK_BE3C_IP10 is an assay component measured in the BSK_BE3C assay. It measures IP-10 antibody related to regulation of gene expression using ELISA technology.Data from the assay component BSK_BE3C_IP10 was analyzed into 1 assay endpoint. This assay endpoint, BSK_BE3C_IP10, was analyzed with bidirectional fitting relative to DMSO as the negative control and baseline of activity. Using a type of binding reporter, gain or loss-of-signal activity can be used to understand changes in the signaling as they relate to the gene CXCL10. Furthermore, this assay endpoint can be referred to as a primary readout, because this assay has produced multiple assay endpoints where this one serves a signaling function. To generalize the intended target to other relatable targets, this assay endpoint is annotated to the cytokine intended target family, where the subfamily is chemotactic factor.
# The levels of cell surface (or secreted, indicated by the prefix "s") biomarker endpoints were measured by ELISA. Overt cytotoxicity to cells in confluent adherent cultures (all systems other than the BT system) was assessed by measuring total protein levels using sulforhodamine B (SRB) staining in parallel cultures at the time of biomarker measurements, indicated as SRB endpoints. For proliferation assays for adherent cell types, individual cell types are cultured at sub-confluence and relative cell numbers quantified by SRB staining at time points optimized for each system (48 h: 3C and CASM3C systems; 72 h: BT and HDF3CGF systems; 96 h: SAg system). SRB was performed by staining cells with 0.1% SRB after fixation with 10% TCA and reading wells at 560 nm.Viability and proliferation of PBMC (T cells) was quantified by Alamar Blue reduction for the SAg and BT systems. For PBMC viability (referred to as PBMC Cytotoxicity within the assay endpoint names), cells were plated (75,000/well in a 96-well plate) and then chemical samples added for 1 h before addition of activators, SEB and TSST-1 (20 ng/mL final concentration each). Cells were incubated for 90 h. Then, Alamar Blue (20 uL/well) (Invitrogen, Cat DAL1100) was added for 6 h, and the plates were read with a fluorescence microplate reader at 546/580 nm (excitation/emission). For PBMC proliferation, cells were plated and activated as above but incubated for only 16 h prior to addition of Alamar Blue. Plates were read after 6 h.
Structure (SMILES),AC50,outcome
O=C(c1ccc(OCCN2CCCCC2)cc1)c1c(-c2ccc(O)cc2)sc2cc(O)ccc12,39.2 µM (active),
CC(=O)c1ccc(C)cc1,,inactive
CC(C)Cc1ccc(C(C)C(=O)O)cc1 (stereo not given),,inactive
OCCN1CCOCC1,,inactive
CC=CC(=O)C1=C(C)C=CCC1(C)C,,inactive
c1ccc2c(c1)-c1ccc3ccc4cccc5cc-2c1c3c45,,inactive
C=C(C)C(N)=O,,inactive
CCCCCCCCCC(=O)OCC,20 µM (active),
Nc1ccc(N)c([N+](=O)[O-])c1,,inactive
c1ccc(Sc2ccccc2)cc1,30.1 µM (active),
CC(C)CCCC(C)(C)O,,inactive
c1ccc(OCCOc2ccccc2)cc1,,inactive
OCC(F)(OC(F)(F)C(F)(OC(F)(F)C(F)(F)C(F)(F)F)C(F)(F)F)C(F)(F)F (stereo not given),4.78 µM (active),inactive
CC/C(=C(\c1ccccc1)c1ccc(OCCN(C)C)cc1)c1ccccc1,10.3 µM (active) and 9.01 µM (active),
CCn1cc(C(=O)O)c(=O)c2ccc(C)nc21,,inactive
C=CC(=O)OCC(CO)(COC(=O)C=C)COC(=O)C=C,0.818 µM (active),
CC1(C)[C@H](C=C(Cl)Cl)[C@H]1C(=O)OCc1cccc(Oc2ccccc2)c1,,inactive
CCOC(=O)C=Cc1ccccc1,,inactive
COc1ccccc1NC(=O)CC(C)=O,,inactive

Structure (SMILES),AC50,outcome
CC(=O)CCC=C(C)CCC=C(C)C,,inactive
CC(C)(C)c1cccc(O)c1,,inactive
CCCO[Si](OCCC)(OCCC)OCCC,,inactive
C[C@]12CC[C@@H]3c4ccc(O)cc4CC[C@H]3[C@@H]1CC[C@@H]2O,,inactive
O=C(O)C(F)(F)C(F)(F)C(F)(F)C(F)(F)C(F)(F)C(F)(F)C(F)(F)C(F)F,30 µM (active) and 38.3 µM (active),
CCCCCCCCCCCCS,20 µM (active),
O=C(O)C(F)(F)OC(F)(F)C(F)(F)OC(F)(F)C(F)(F)C(F)(F)C(F)(F)F,46.8 µM (active) and 41.4 µM (active),
CC(C)(CO)CO,5.62 µM (active),inactive
COC(=O)c1ccc(C(=O)OC)cc1,,inactive
CCCCOCCOCCO,,inactive
CCCCCCCC1CCCC1=O (stereo not given),33.5 µM (active),
O=S(=O)(O)C(F)(F)C(F)(F)OC(F)(F)C(F)(F)F,,inactive
O=C1OC2(c3ccc(O)cc3Oc3cc(O)ccc32)c2ccccc21,,inactive
C=C(C)C(=O)OCCC(F)(F)C(F)(F)C(F)(F)C(F)(F)C(F)(F)C(F)(F)C(F)(F)C(F)(F)F,,inactive
C=C(F)C(=O)OC(C(F)(F)F)C(F)(F)F,,inactive
C=C1CC/C=C(\C)CC[C@@H]2[C@@H]1CC2(C)C,28.6 µM (active),
CCCCN(CCO)CCO,,inactive
O=S1(=O)CC(Cl)(Cl)C(Cl)(Cl)C1,1.07 µM (active),
CCC(=O)OCC=Cc1ccccc1,,inactive
